hgDAF-12 ag = H. glycines DAF-12 receptor agonists, primary screen, cell-based, luminescence, HEK293, GAL4 fusion, UAS-luciferase; HEK293 GAL4-hgDAF12 UAS-luciferase reporter, agonist luminescence; normalized to butyrate control; activation, % at 6.8 µM; 1.8% of 370,000 active; AID 687014, 2013;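 active = activation above a cutoff set at the mean of all screened compounds plus 3 SD, cut at about 10% in these data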
ssDAF-12 act = S. stercoralis DAF-12 nuclear receptor activators, primary screen, cell-based, luminescence, HEK293, GRIP1 co-expression, lit1-tk-luc. Nuclear hormone receptor DAF-12 (Strongyloides stercoralis). HEK293 ssDAF-12/GRIP1 lit1-tk-luc reporter; % of 3 µM dafachronic acid response. activation, % at 6.8 µM. 1% of 370,000 active. AID 652126, 2013;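 active = activation above the mean over all tested compounds plus 3 SD, cut at about 0.9% in these data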
DAX1 inh-1 = DAX1 (NR0B1) inhibitors on StAR promoter, primary screen, cell-based, luminescence, SF-1 (NR5A1), full-length DAX-1. HEK293T StAR-luciferase reporter, SF-1/DAX-1 repression relief. inhibition, % at 6.8 µM. 1.1% of 370,000 active. AID 652010, 2013;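 active = inhibition above the mean over all tested compounds plus 3 SD, cut at about 3.6% in these data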;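 note: higher inhibition means more luminescence from relief of DAX-1 repression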
DAX1 inh-2 = DAX1 (NR0B1) inhibitors, primary screen, cell-based, HEK293, Gal4-DAX1, luciferase luminescence. HEK293 Gal4-DAX1 luciferase reporter. inhibition, % at 6.75 µM. 0.99% of 340,000 active;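 active = inhibition above the mean over all tested compounds plus 3 SD, cut at about 4.2% in these data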;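 note: inhibition shows as a rise in luminescence from relieved DAX1 repression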
Target sequence (P51843 207-470 limits assumed): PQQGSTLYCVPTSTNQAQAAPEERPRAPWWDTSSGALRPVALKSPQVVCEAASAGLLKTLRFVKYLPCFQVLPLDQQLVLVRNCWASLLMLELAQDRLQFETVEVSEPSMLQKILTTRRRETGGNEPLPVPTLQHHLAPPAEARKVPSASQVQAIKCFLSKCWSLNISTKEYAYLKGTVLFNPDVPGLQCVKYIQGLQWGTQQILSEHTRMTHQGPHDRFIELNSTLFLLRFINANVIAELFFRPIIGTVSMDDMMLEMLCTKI
hcDAF12 agonist = H. contortus DAF-12 nuclear receptor activators, primary screen, cell-based, luminescence, HEK293, lit1-tk-luc reporter. HEK293 hcDAF-12 lit1-tk-luc reporter; 0% DMSO, 100% Δ7-dafachronic acid. activation, % at 6.8 µM. 1.4% of 370,000 active. AID 652067, 2013;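 active = activation above the mean of all tested compounds plus 3 SD, cut at about 5.5% in these data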
Of the large screens only hits and unclear results are named; the others gave an inactive call. Rows were chosen to be rich in hits. Some 4.1% of all compounds tested hit in one or more screens of this group.

CC(C)(C)Nc1nc(Cl)nc(NCCN2CCOCC2)n1	DAX1 inh-2 5.4
COc1ccccc1C(=O)NCC(=O)Nc1ccc2c(c1)OCO2	none
COc1ccc2c(=O)c(-c3ccc4c(c3)OCO4)coc2c1	hgDAF-12 ag 17, hcDAF12 agonist 5.7
COc1cc(NC(=O)c2ccccc2)c(C)cc1NC(=O)CSc1nnc(-c2ccco2)n1Cc1ccco1	none (no result: DAX1 inh-2)
COc1ccccc1NC(=S)NNC(=O)c1nn(C)c(C)c1Br	hgDAF-12 ag 12
Cc1cccc(OCc2cc(-c3ccccc3)no2)c1C	none
CCOC(=O)c1cnn2c(C)cc(-c3ccccc3)nc12	DAX1 inh-2 4.3
Cc1ccnc(NC(=S)N2CCC(Nc3cccc(C(F)(F)F)c3)CC2)c1	none (no result: DAX1 inh-1, DAX1 inh-2)
OCC#CCSc1nnc(-c2ccncc2)o1	none
O=C(c1ccccc1)c1cc[n+]([O-])cc1	none
Cn1c(SCC(=O)Nc2ccc(S(=O)(=O)Nc3nccs3)cc2)nc2sc3c(c2c1=O)CCCC3	none (no result: DAX1 inh-2)
CN(CCc1ccccc1)C(=O)c1cc2ccccn2n1	none (no result: DAX1 inh-2)
O=c1c2ccccc2[nH]c(=S)n1CCN1CCc2ccccc2C1	DAX1 inh-2 4.3
Oc1ccc(Cl)cc1C1=NNC(c2cccs2)C1 (stereo not given)	hgDAF-12 ag 14.1, hcDAF12 agonist 5.7
COc1ccc(C2=NOC(C(=O)O)C2)cc1 (stereo not given)	ssDAF-12 act 1.8
Cc1ccc2nc(C)c(C(=O)N/N=C/c3cccs3)n2c1	hgDAF-12 ag 12
C=CCSc1n[nH]c(-c2ccc(OC)cc2)n1	hgDAF-12 ag 12
COc1cc(C(=O)O/N=C(\N)c2cccc([N+](=O)[O-])c2)cc(OC)c1OC	DAX1 inh-2 5.1
Cc1ccc(Cl)cc1NC1=C/C(=N\S(=O)(=O)c2cccs2)c2ccccc2C1=O	ssDAF-12 act 1.0
CCC[C@H]1[C@@H](NC(=O)c2ccc(N(C)C)cc2)CC[C@@]23CCCN2C(=O)CCC[C@@H]13	none (no result: DAX1 inh-1, DAX1 inh-2)
Cc1ccc(CNC(=O)O[C@H]2CC[C@@]34CCCN3C(=O)CCC[C@H]4[C@H]2C)o1	none (no result: DAX1 inh-1, DAX1 inh-2)
COc1ccc(C2Nc3ccccc3C(=O)N2Cc2ccccc2)cc1COc1ccc(NC(C)=O)cc1 (stereo not given)	none (no result: DAX1 inh-1, DAX1 inh-2)
COC(=O)[C@]12C[C@H](CC(=O)NCC34CC5CC(CC(C5)C3)C4)C(=O)N(Cc3ccc(Cl)cc3Cl)C1=C[C@H](C(C)(C)C)O[C@@H]2C	none (no result: DAX1 inh-2)
CSc1ccccc1NC(=O)CN(C)Cc1ccc(Br)cc1	none
CCCCCN1CCCCC(NC(=O)c2c(F)cccc2F)C1=O (stereo not given)	none (no result: DAX1 inh-2)
O=C(Nc1ccc2c(c1)Cc1ccccc1-2)c1ccccc1F	hgDAF-12 ag 11.0
CC(=O)c1sc(NC(=O)C(C)(C)C)nc1C	none
CS(=O)(=O)c1ccc2nc(NC(=O)c3ccccc3)sc2c1	hgDAF-12 ag 10.5
CNS(=O)(=O)c1ccc(NC(=O)c2cnn3c(C(F)F)cc(-c4ccccc4)nc23)cc1	none
CC(C)Oc1cccc(C(=O)N2CCCC2)c1	ssDAF-12 act 1.1
CN(C)c1ccc(C(=O)Nc2cccc(S(=O)(=O)NC3=NCCCCC3)c2)cc1	none
COC(=O)[C@H](C(C)C)N(CCCc1cn(CC2CCCCC2)nn1)S(=O)(=O)c1ccc(F)cc1Br	none (no result: DAX1 inh-2)
Cc1cccc(/C=N/Nc2ccc3ccccc3n2)c1	none
O=C(Oc1ccc2c(-c3ccccc3)cc(=O)oc2c1)c1cccs1	DAX1 inh-2 4.4
Cc1ccccc1OC(=O)C1C(c2ccccc2)C(C(=O)O)C1c1ccccc1 (stereo not given)	DAX1 inh-2 5.0
Cc1cc(C(F)(F)Cl)n2ncc(-c3ccccn3)c2n1	ssDAF-12 act 1.2
Cn1c(C(=O)NCCCN2CCCCCC2)cc2c(=O)n(C)c3ccccc3c21	none
NNC(=O)c1ccc(Cn2cc(Br)cn2)cc1	none
O=C(N[C@H](Cc1ccccc1)C(=O)NCc1ccc(OC(F)(F)F)cc1)[C@H]1O[C@@H](n2ccc(=O)[nH]c2=O)[C@H](O)[C@@H]1O	none (no result: DAX1 inh-2)
CC1CCN(C(=O)COC(=O)c2ccc3c(c2)OCO3)CC1	hgDAF-12 ag 12
O=C(c1cc2cc(Cl)ccc2oc1=O)N1CCCCCCC1	DAX1 inh-2 4.5
CC1(C(=O)OCc2cc(=O)n3cc(Br)ccc3n2)CC1(Cl)Cl (stereo not given)	hgDAF-12 ag 11.3
N#Cc1ccccc1NC(=S)NC(=O)C1CCC1	DAX1 inh-2 4.3
N#CC(C#N)=C1SC(=Nc2ccccc2)C(=Nc2ccccc2)N1c1ccccc1	DAX1 inh-1 4.5
COc1ccc(-c2nnc(-c3ccc(N)cc3)o2)cc1	hgDAF-12 ag 11
CC(=O)N1CCCN(C(=O)C2CCN(c3ncnc4c3sc3cccc(F)c34)CC2)CC1	none (no result: DAX1 inh-2)
Cc1cccc2sc(N(CCCN(C)C)C(=O)c3ccc(Cl)s3)nc12	ssDAF-12 act 0.9
COC(=O)[C@]12C[C@H](CC(=O)NCc3cccc(C(F)(F)F)c3)C(=O)N(Cc3ccco3)C1=C[C@H](C(C)(C)C)O[C@@H]2C	none (no result: DAX1 inh-2)
C/C(=N\NC(=O)C(O)c1ccccc1)c1ccc(Cl)cc1 (stereo not given)	ssDAF-12 act 1.4
CC1CC(=O)C2=C(C1)Nc1ccccc1N=C2 (stereo not given)	none
O=C(Cc1c[nH]c2ccccc12)Nc1ccc(Nc2cccnc2)c(-c2ccc(-c3ccccc3)cc2F)c1	hcDAF12 agonist 5.7 (no result: DAX1 inh-2)
Cc1cc(NC(=O)CCC(=O)N(c2cccc(F)c2)C(C(=O)NC2CCCC2)c2ccc(C)o2)no1 (stereo not given)	none
CN1CCC(Oc2ccc(Sc3ccccc3)cc2)CC1	hgDAF-12 ag 10.7
COc1ccccc1Cc1c(-c2ccc(Cl)cc2)nc2c(C)cc(Br)cn12	none (no result: DAX1 inh-2)
Cc1ccccc1-c1nc2ccccc2[nH]1	none
Nc1nc(-c2ccccc2)[nH]c(=O)c1N=O	DAX1 inh-2 4.2
O=C(Nc1ccc2oc(=O)ccc2c1)c1ccccc1[N+](=O)[O-]	none
Cc1ccc(S(=O)(=O)Nc2ccncc2)c(C)c1N(C)S(=O)(=O)c1ccc(F)cc1	hcDAF12 agonist 5.7
COc1cccc(NC(=S)N2CCN(c3ccc([N+](=O)[O-])cc3)CC2)c1	ssDAF-12 act 1.1
CCOC(=O)[C@@]12CCCC=C1N(CCc1ccc(Cl)cc1)C(=O)[C@H]2CC(=O)NCc1ccc(OC)c(OC)c1	none (no result: DAX1 inh-2)
CSCc1nc2sc(C(=O)Nc3nc(C)cs3)c(C)c2c(=O)[nH]1	hgDAF-12 ag 11.8
Cc1cc(N2CCN(C(=O)OC(C)(C)C)C[C@H]2C)ccc1N1CCN(Cc2ccccc2)[C@@H](C)C1	none (no result: DAX1 inh-2)
COc1cc(/C=N/OCC(=O)NC2CCCCC2C)ccc1OCc1ccc(Cl)cc1 (stereo not given)	hgDAF-12 ag 11, DAX1 inh-1 4.2
CCN(CC)c1ccc(NC(=S)NC(=O)c2cccs2)cc1	hgDAF-12 ag 11.1
